MITF TRPM1 HTS – activators of MITF-driven TRPM1 promoter activity in SK-MEL-5 cells | SK-MEL-5 TRPM1-promoter luciferase, 24 h; % of positive control, neutral wells = 0 | activation, % at 12.5 µM | 300,000 compounds, 0.75% hits;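 active = mean activation of at least 80% with every replicate also reaching 80%; inconclusive = mean reaches 80% but some replicate falls short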;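 also: 0% = neutral control wells and 100% = parthenolide positive control wells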
A3G deaminase – APOBEC3G (human) deaminase inhibition; Q9HC16; recombinant A3G, ssDNA deamination FAM/TAMRA fluorescence; inhibition, % at 20 µM; 330,000 compounds, 0.28% hits; AID 493012;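 active = inhibition of at least 40% at 20 µM, with no more than 30% in the related APOBEC3A deaminase screen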;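 also: plate controls were DMSO wells with A3G for no effect and wells lacking A3G enzyme for full effect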
Target sequence (Q9HC16 whole entry, looked up): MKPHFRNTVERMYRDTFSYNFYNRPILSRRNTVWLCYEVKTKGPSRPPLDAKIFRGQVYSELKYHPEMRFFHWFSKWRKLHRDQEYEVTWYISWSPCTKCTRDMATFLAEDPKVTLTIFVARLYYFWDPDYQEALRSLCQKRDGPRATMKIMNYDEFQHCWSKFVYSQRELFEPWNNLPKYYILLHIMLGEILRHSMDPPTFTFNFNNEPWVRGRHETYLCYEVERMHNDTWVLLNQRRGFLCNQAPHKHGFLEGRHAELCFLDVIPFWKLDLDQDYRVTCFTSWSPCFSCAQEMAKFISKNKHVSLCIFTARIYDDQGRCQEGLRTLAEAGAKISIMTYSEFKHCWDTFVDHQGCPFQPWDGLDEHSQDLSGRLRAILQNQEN
PHOSPHO1 block – PHOSPHO1 (human) inhibition. AID 1565. inhibition, % at 13.3 µM. recombinant PHOSPHO1, absorbance phosphatase assay. 290,000 compounds, 1.1% hits. Q8TCT1; in the data active = inhibition above about 60%
Target sequence (Q8TCT1 whole entry, looked up): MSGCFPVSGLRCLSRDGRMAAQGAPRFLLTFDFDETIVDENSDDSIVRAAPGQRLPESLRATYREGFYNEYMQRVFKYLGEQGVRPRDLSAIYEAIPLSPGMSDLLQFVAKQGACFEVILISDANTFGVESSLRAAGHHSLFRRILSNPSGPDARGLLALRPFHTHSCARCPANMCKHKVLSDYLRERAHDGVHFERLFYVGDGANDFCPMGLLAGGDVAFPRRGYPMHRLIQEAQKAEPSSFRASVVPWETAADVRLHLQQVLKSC
esBAF inh – SWI/SNF esBAF complex inhibition | mouse ES cells, Bmi1-luciferase knock-in reporter, 24 h; 100% = twice the neutral-well signal | reporter increase, % at 12.5 µM | 350,000 compounds, 2% hits | AID 602393; in the data active = activation above about 40%; inconclusive = no clear call, values can overlap the other calls;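 also: 0% = median of the plate's neutral control wells and 100% = double that signal; a rise in the Bmi1 reporter signal indicates esBAF inhibition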
Wnt act – activators of Wnt/beta-catenin signaling. 300,000 compounds, 1.2% hits. activation, % at 9.35 µM. Wnt/beta-catenin reporter cell assay, activator, plate reader; in the data active = activation above about 30%, passing the limit was not always enough; inconclusive = no clear call, values can overlap the other calls;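 also: 0% = neutral control wells and 100% = positive control wells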
A3A deaminase – inhibitors of human APOBEC3A DNA deaminase; P31941; recombinant A3A, FAM/TAMRA ssDNA deamination fluorescence; inhibition, % at 20 µM; 330,000 compounds, 0.41% hits; AID 493011;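 active = at least 40% inhibition at 20 µM here, with at most 30% in a related deaminase screen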;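 also: plate controls were A3A with DMSO for no effect and wells lacking A3A enzyme for full effect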
Active calls of the source: *; ? = inconclusive; . = no result shown. The list is not random: actives were taken first. Their share in the collection is about 3.6%.

SMILES | MITF TRPM1 HTS | A3G deaminase | PHOSPHO1 block | esBAF inh | Wnt act | A3A deaminase
O=C(c1cccs1)N1CCN=C1SCc1ccccc1 | 13 | -2 | -11 | . | 2 | 3
O=C(CN(CCc1ccccc1)S(=O)(=O)c1ccc(Cl)cc1)N/N=C/c1ccc2c(c1)OCO2 | -4 | -5 | 0 | . | 34* | -2
Cc1cc(C(=O)CN2C(=O)NC(CC(C)C)C2=O)c(C)n1-c1ccccc1F (stereo unspecified) | -2 | -17 | 24 | . | -1 | 0
O=C(/C=C/c1ccccc1Cl)Nc1cccc(O)c1 | 54 | -4 | -4 | . | 54* | 3
Cc1ccc(S(=O)(=O)N(C)C[C@H]2OCCCC[C@H](C)Oc3ccc(NC(=O)Nc4c(C)noc4C)cc3C(=O)N([C@@H](C)CO)C[C@@H]2C)cc1 | . | . | . | -2 | . | .
O=C(CSc1nc2ncccc2[nH]1)NCc1ccccc1 | -1 | 0 | 0 | 10 | . | 1
C[C@@H]1CN([C@@H](C)CO)C(=O)c2cc(NS(=O)(=O)c3cccs3)ccc2O[C@@H]1CN(C)Cc1ccncc1 | . | . | . | -5 | . | .
CCN1CCc2c(sc(NC(=S)NC(=O)c3ccc(Cl)cc3)c2C(N)=O)C1 | . | -6 | 67* | . | 0 | -4
Cc1nc(C)c(-c2csc(Nc3ccc(F)cc3)n2)s1 | 36 | -6 | 46 | . | 34* | 4
O=[N+]([O-])c1ccccc1N/N=C/c1ccccc1 | . | -5 | 19 | 44* | 14 | -6
CCOC(=O)c1sc(Nc2ccccc2)nc1C | 94* | 2 | 22 | 78* | . | 3
C[C@@H]1CCCCO[C@H](CN(C)S(=O)(=O)c2ccc(Cl)cc2)[C@H](C)CN([C@H](C)CO)C(=O)c2cc(NS(C)(=O)=O)ccc2O1 | . | . | . | -4 | . | .
O=C(COc1ccc2ccccc2c1)N1CCN(c2ccccc2)CC1 | -11 | -2 | . | -5 | -1 | 1
O=C(CSc1nc2ccccc2[nH]1)NCc1ccccc1 | . | 2 | 9 | 43* | 18 | -3
O=C(O)CCN1C(=O)/C(=C\c2ccc(-c3nc4ccccc4s3)o2)SC1=S | . | 17 | 94* | 36 | . | 20
COC(=O)c1cc(S(=O)(=O)NC2CCCCC2)cn1C | -1 | -9 | 24 | 3 | -1 | -8
CCN(CC)C(=O)Nc1cnc2ccccc2c1 | 12 | -5 | -5 | -8 | . | 3
COc1cc(/C=N/N(c2ccccc2)c2ccccc2)ccc1O | . | -7 | . | -6 | 0 | -6
CCOC(=O)c1[nH]c2ccc(F)cc2c1NC(=O)c1ccccc1C(=O)O | 28 | -8 | 5 | 54* | 18 | -5
CS(=O)(=O)N(CC(=O)N/N=C/c1cccc2c1OCCO2)c1ccccc1Br | -2 | 0 | 60* | 7 | . | -1
CCc1sc(C(=O)Nc2cccnc2)cc1Br | 44 | -10 | 38 | 50* | 9 | -4
C[C@@H]1CCCCO[C@H](CN(C)S(=O)(=O)c2cn(C)cn2)[C@H](C)CN([C@@H](C)CO)C(=O)c2cc(NC(=O)Nc3ccc4c(c3)OCO4)ccc2O1 | . | . | . | 5 | . | .
CCn1nnnc1SCC(=O)Nc1ccc2c(c1)OCCO2 | 37 | 1 | 16 | . | 43* | 2
CCc1nnc(NC(=O)c2cc(-c3ccccn3)nc3ccc(Br)cc23)s1 | -10 | -4 | 72* | -3 | 1 | 0
Cc1ccc(C)c(-n2c(-c3csc(C)c3)n[nH]c2=S)c1 | 0 | 9 | 97* | 1 | . | 3
SMILES | MITF TRPM1 HTS | A3G deaminase | PHOSPHO1 block | esBAF inh | Wnt act | A3A deaminase
C[C@@H]1CN([C@H](C)CO)C(=O)Cc2cc(NC(=O)C3CC3)ccc2O[C@@H]1CN(C)S(=O)(=O)c1cccs1 | . | . | . | -2 | . | .
CCNC(=S)NNC(=O)C(c1ccccc1)c1ccccc1 | -7 | 0 | -113 | 1 | -8 | -5
Cc1cc(C)nc(SCc2csc(-c3ccccc3)n2)n1 | 113* | 3 | 12 | . | . | 1
O=C(NC(=S)Nc1ccc2c(c1)OCCO2)c1ccccc1 | 37 | 3 | -7 | 2 | . | 6
Cc1cccc(C)c1NC(=O)CSc1ncnc2nc[nH]c12 | 13 | -4 | 18 | -3 | 1 | 3
S=C(Nc1ccc(Br)cc1)NC1CCCCC1 | 30 | -5 | -8 | 43* | 7 | 1
C[C@H]1CN([C@@H](C)CO)C(=O)c2c(c3ccccc3n2C)-c2ccccc2CO[C@H]1CN(C)C(=O)[C@@H](Cc1ccccc1)N(C)C | . | . | . | -6 | . | .
Cc1ccc(S(=O)(=O)N(C)C[C@@H]2OCCCC[C@@H](C)Oc3ccc(NS(=O)(=O)c4ccccc4)cc3C(=O)N([C@H](C)CO)C[C@H]2C)cc1 | . | . | . | 0 | . | .
Clc1ccccc1-c1ncc(-c2ccccc2)o1 | 28 | -6 | 14 | 14 | 57* | -3
O=C(N/N=C/C(Br)=C/c1ccccc1)c1cnccn1 | 35 | -8 | 32 | 50* | 33* | -4
COc1ccc(NC(=O)N(C)C[C@@H]2OCCCC[C@@H](C)Oc3ccc(N(C)C)cc3C(=O)N([C@@H](C)CO)C[C@H]2C)cc1 | . | . | . | 25 | . | .
O=C(NNC1=C(C(=O)C(F)(F)F)CCC1)c1ccccc1O | 3 | -2 | 20 | 7 | . | 2
C[C@@H]1CN([C@@H](C)CO)C(=O)Cc2cc(NC(=O)Cc3cn(C)c4ccccc34)ccc2O[C@@H]1CN(C)S(=O)(=O)c1ccc(F)cc1 | . | . | . | -2 | . | .
CC(=O)N1CCCc2cc(S(=O)(=O)CCC(=O)N3CCN(c4cccc(C)c4)C(C)C3)ccc21 (stereo unspecified) | -6 | -5 | -9 | -3 | -1 | 0
COc1ccc(-c2ccc(C(=O)NC3CCCCC3)c3occc23)c(C)c1 | . | . | . | 28 | 1 | .
COc1ccc(-c2nnc(SC(C)C(=O)Nc3cccc(Cl)c3)o2)cc1 (stereo unspecified) | 87* | -3 | 1 | 40 | 39* | -4
O=C(N[C@@H]1CC[C@H](CCNS(=O)(=O)c2ccc(F)cc2)O[C@H]1CO)C1CC1 | . | . | . | 3 | . | .
Cc1ccc(-c2cn3nc(C)c(C)nc3n2)cc1 | -63 | -4 | 14 | -74 | . | -3
C[C@@H]1CN([C@@H](C)CO)C(=O)c2ccccc2-c2ccccc2CO[C@@H]1CN(C)C(=O)[C@@H]1CCCN1C | . | . | . | 2 | . | .
O=C(NNC(=S)Nc1cccc(Cl)c1)c1ccccc1 | 33 | -7 | -16 | ? | 17 | -6
COc1ccc(CCNC(=O)COC(=O)/C=C/c2ccc(OC)c(OC)c2)cc1 | -6 | -1 | 13 | . | -6 | 0
O=C(COC(=O)c1ccc(Br)cc1)NCCc1ccccc1 | -5 | -3 | 6 | . | . | 4
COc1ccc(NC(=O)Nc2ccc3c(c2)CC(=O)N([C@@H](C)CO)C[C@@H](C)[C@H](CN(C)S(=O)(=O)c2ccccc2)O3)cc1 | . | . | . | 0 | . | .
O=C1C(Cl)=C(Nc2ccccc2O)C(=O)N1CCc1ccccc1 | -2 | -2 | -9 | 62* | -1 | 3
COc1cc2ccccc2cc1C(=O)Nc1ccc(C)cc1 | . | -6 | 36 | 46* | 12 | -3
COc1ccc(NC(=O)Nc2ccc3c(c2)C(=O)N([C@H](C)CO)C[C@H](C)[C@H](CN(C)C(=O)Nc2ccc4c(c2)OCO4)OCCCC[C@@H](C)O3)cc1 | . | . | . | -6 | . | .
NNc1ccc(Cl)c(C(=O)O)c1 | -1 | 38 | 88* | -1 | 7 | -3

Screens deposited in PubChem BioAssay by several laboratories.
